Measured values published in PubChem BioAssay AID2557 (NMMLSC, 2010).
“And” between values parts separate entries of the source, which are not always exact repeats. Equal entries are not always repeated. Screen size: about 330,000 compounds; about 650 (0.2%) were called active. Rule as the data show it: active = inhibition above about 50%; inactive = the rest. The list comes from a sample in which actives are over-represented; it also holds similar structures and randomly drawn compounds. Some compounds were tested as several samples or in several runs, with calls that do not always agree.

Target: Integrin alpha-4 (Homo sapiens) (UniProt P13612)
Experiment: VLA-4 integrin binding inhibitors – MLPCN library, flow cytometry, VLA-4 expressing cells, VLA-4 allosteric modulator project, primary screen (AID 2557)
Conditions: ligand binding flow cytometry, stronger effect = higher value, about 7 µM as worked out from the volumes in the protocol

Sequence of Integrin alpha-4 (Homo sapiens) (P13612 whole entry, looked up): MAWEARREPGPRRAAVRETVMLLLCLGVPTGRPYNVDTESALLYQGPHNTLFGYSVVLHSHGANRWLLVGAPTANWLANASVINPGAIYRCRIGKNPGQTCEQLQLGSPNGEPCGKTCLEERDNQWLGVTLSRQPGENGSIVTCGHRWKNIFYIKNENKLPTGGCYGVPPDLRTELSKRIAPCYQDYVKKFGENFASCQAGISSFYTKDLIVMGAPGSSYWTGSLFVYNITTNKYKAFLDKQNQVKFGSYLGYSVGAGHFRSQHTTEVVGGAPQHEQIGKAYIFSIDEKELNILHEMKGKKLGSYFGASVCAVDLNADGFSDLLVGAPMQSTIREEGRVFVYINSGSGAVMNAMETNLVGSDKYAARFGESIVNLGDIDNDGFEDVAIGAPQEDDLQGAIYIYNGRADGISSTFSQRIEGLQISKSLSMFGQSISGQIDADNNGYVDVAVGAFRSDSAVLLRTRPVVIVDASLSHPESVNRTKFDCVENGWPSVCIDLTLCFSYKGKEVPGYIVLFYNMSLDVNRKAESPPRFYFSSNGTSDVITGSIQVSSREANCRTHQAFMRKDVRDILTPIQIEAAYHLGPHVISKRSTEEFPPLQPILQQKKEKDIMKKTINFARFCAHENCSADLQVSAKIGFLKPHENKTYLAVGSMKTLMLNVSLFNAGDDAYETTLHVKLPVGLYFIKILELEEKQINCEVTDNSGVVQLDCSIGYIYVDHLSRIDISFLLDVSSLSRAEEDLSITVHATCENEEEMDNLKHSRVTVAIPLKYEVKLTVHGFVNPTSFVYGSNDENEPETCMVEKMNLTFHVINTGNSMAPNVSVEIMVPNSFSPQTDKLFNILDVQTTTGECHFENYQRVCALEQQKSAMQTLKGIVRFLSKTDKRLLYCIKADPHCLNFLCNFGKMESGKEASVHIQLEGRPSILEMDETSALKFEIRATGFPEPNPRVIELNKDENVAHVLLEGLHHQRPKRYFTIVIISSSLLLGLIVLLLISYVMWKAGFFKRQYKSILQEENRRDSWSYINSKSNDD

inhibition, inactive:
N#CCC(=O)NC1CCC(CC2CCC(NC(=O)CC#N)CC2)CC1 (stereo unspecified) -12%
CC1(C)S[C@@H]2[C@H](NC(=O)COc3ccccc3)C(=O)N2C1C(=O)OCc1ccccc1 (stereo partly specified) -9.56%
O=C(Nn1c(SCc2ccc([N+](=O)[O-])cc2)nc2ccccc2c1=O)c1ccc(F)cc1 -2.25%
Cc1ccc(C2NC(=S)NC3=C2N2CCC3CC2)cc1 (stereo unspecified) 2.28%
CCN(CC(=O)NCc1ccc(Cl)cc1)C(=O)CSc1ccccc1 -3.34%
CC(C)(C)C1CCC(C(=O)Nc2cccnc2)CC1 (stereo unspecified) 13.3%
Nc1nnnn1/N=C/c1cccc(Br)c1 0.88%
CCC(C)(C)NC(=O)C(c1cccc(OC)c1OC)N(CC(C)C)C(=O)CCC(=O)Nc1cc(C)on1 (stereo unspecified) 1.27%
O=C(Nc1ccccc1Cl)NC1(C(=O)N2CCOCC2)CCCCC1 10.7%
Cn1c(=NC(=O)c2ccc3c(c2)OCCO3)sc2cc(S(C)(=O)=O)ccc21 4.69%
CN1CCN(CC(=O)Nc2cccc([N+](=O)[O-])c2)CC1 -3.14%
O=C(COC(=O)c1ccco1)NCc1ccc(Cl)cc1 5.08%
CCOc1cc(C(=S)N2CCOCC2)ccc1OS(=O)(=O)c1ccc(Br)cc1 6.18%
Cc1noc(C)c1CSCC(=O)N(CCC(C)C)c1c(N)n(Cc2ccccc2)c(=O)[nH]c1=O -2.16%
Cc1cccc(CN2CCC(n3nccc3NC(=O)c3ccccc3C)CC2)n1 -1.23%
COc1cc(C(C(=O)NC2CCCC2)N(C(=O)c2ccco2)c2ccccc2C(C)=O)cc(OC)c1OC (stereo unspecified) -1.99%
CCOC(=O)C1(CCOc2ccccc2)CCN(Cc2cc(OC)c(O)cc2Cl)CC1 7.42%
CCCNS(=O)(=O)c1ccc2c(c1)CCCN2C(C)=O 9.08%
COc1ccccc1NC(=O)c1cc(Cl)nc2ccccc12 7.01%
CC(=O)n1cc([C@H]2C=C(C(=O)N3CCOCC3)O[C@@H](OCc3ccc(CO)cc3)C2)c2ccccc21 -20.8%
CCC/C(O)=C1\C(=O)CC(C)(C)CC1=Nc1ccccc1OC 15.2%
O=C(c1ccco1)N(Cc1nc2ccccc2c(=O)[nH]1)C1CCCC1 -4.47%
CCO[C@H]1OC(C(=O)NCc2ccccc2)=C[C@@H](c2coc3ccccc3c2=O)[C@@H]1CCCO -1.21%
Cc1cnc(NC(=O)c2ccccn2)s1 11.4%
CC1=C(C(N)=O)C(c2ccc(F)cc2)n2nc(CCCO)nc2N1 (stereo unspecified) -3.48%
CCN(CC(=O)Nc1c(F)cccc1F)C(=O)c1ccc(-c2ccccc2)cc1 -6.8%
Cc1nn(CC(=O)Nc2ccc(N(C)C)cc2)c(C)c1[N+](=O)[O-] -13.4%
N#C/C(=C/c1ccc(Cl)cc1)NC(=O)c1ccccc1 -2.66%
CCOC(=O)c1ccc(N2C(=O)CC(N3CCC(C(=O)OCC)CC3)C2=O)cc1 (stereo unspecified) 24.6%
CCCC[C@@H]1CN=C(N)N1CCc1cc(C(F)(F)F)cc(C(F)(F)F)c1 8.42%
Cc1cccc2nc(CSc3nc4[nH]ncc4c(=O)n3-c3cccc(Cl)c3)cc(=O)n12 0.93%
Cc1cc(NC(=O)COC(=O)/C=C/c2ccc(C)o2)no1 4.12%
Cc1ccc(NC(=O)OCCNC(=O)c2ccncc2)cc1 -1.13%
COc1cccc(N2C(=O)CC(N3CCN(S(=O)(=O)c4ccccc4)CC3)C2=O)c1 (stereo unspecified) 12.7%
Cc1ccc(SCC(=O)Nc2ncc(C)s2)cc1 -0.13%
Nc1nc(SCC(=O)NNc2c(Cl)cc(Cl)cc2Cl)n[nH]1 -17.3%
CCN(CC(=O)Nc1c(F)cccc1F)C(=O)c1ccc(S(=O)(=O)N2CCCCC2)cc1 -0.6%
Cc1cc(C)nc(Nc2n[nH]c(-c3ccccc3N)n2)n1 2.65%
O=C(CSc1ncnc2sccc12)NC1CCS(=O)(=O)C1 (stereo unspecified) 6.26%
Fc1cc(Br)ccc1NC(=S)Nc1cccnc1 12.9%
C=CC(COCc1ccccc1)N(CC(=O)OC)S(=O)(=O)c1cc(Br)ccc1OC (stereo unspecified) 0.47%
CS(=O)(=O)n1nc(-c2ccco2)nc1N 15.3%
O=C(CN(C(=O)CNC(=O)c1cccs1)c1cccc(F)c1)NC1CCCCC1 5.25%
Cc1ccccc1OC(=O)Cn1c(C(F)(F)F)nc2ccccc21 7.11%
COc1cccc(C2=CC(=O)C[C@H](c3ccc(F)cc3)C2)c1OC 0%
CC(C)(C)C(=O)Cn1c(NCCO)nc2ccccc21 -16.2%
CCOC(=O)N1CCC(c2cc(=O)n(-c3ccccc3)[nH]2)CC1 -1.65%
O=C1NC2(CCCCC2)N=C1c1ccccc1 7.05%
FC(F)Oc1ccccc1NC(=S)Nc1cccc(Cl)c1Cl 21.2%
Cc1[nH]c2ccccc2c1SCC(=O)Nc1nccs1 4.64%
O=C(COc1ccc(Cl)cc1)Nc1ccc2c(c1)OCO2 14.3%
CCN(CC)S(=O)(=O)c1ccc(OC)c(NC(=O)CCc2c(C)noc2C)c1 9.08%
COc1ncnc2c1N=C1CC(C)(C)CC(N)=C1S2 -11.6%

inhibition, 5.73% (inactive) and 56.2% (active):
CC1(C)SC2C(NC(=O)COc3ccccc3)C(=O)N2C1C(=O)O (stereo unspecified)

inhibition, active:
Cc1ccnc(NC(=O)c2ccco2)n1 63.2%
Cc1nn(CC(=O)Nc2ccc(C#N)cc2)c(C)c1[N+](=O)[O-] 56.9%
Cc1ccc(NC(=O)OCc2cncs2)cc1 52.5%
CC1(C(=O)NCCc2c[nH]c3ccccc23)C=CC2(CCCCC2)N1C(=O)c1ccccc1 (stereo unspecified) 52.7%
Cc1cc(C)n(CC(O)CN(c2ccccc2)S(=O)(=O)c2ccc3ccccc3c2)n1 (stereo unspecified) 50.2%
O=C(Cn1c(NCCO)nc2ccccc21)c1ccc(Cl)cc1Cl 62.2%
COCCNC(=O)Cn1cc2c(n1)CCCCC2 54.5%
